Experimental data published in ChEMBL document CHEMBL4888484, “Replenishing the malaria drug discovery pipeline: Screening and hit evaluation of the MMV Hit Generation Library 1 (HGL1) against asexual blood stage Plasmodium falciparum ,using a nano luciferase reporter read-out” (2022).
Hit rate of the full screen: of about 150,000 compounds, about 540 (0.36%) showed an effect of 50% or more. Many of the other results were omitted from the sample, so strong results are more common in it than they were.

Test system: Plasmodium falciparum
Assay: Primary screen in NF54 nanoGlo assay, in single point, at 2uM, 72h; a lower Z score goes with more inhibition
Type: functional, Erythrocyte
Conditions: timepoint 72 hour

Q: What does the source list for CO[C@@H]1CCC[C@@H]2CN(C(=O)C3(c4ccccc4)CCCC3)C[C@@H]21?
A: % Inhibition: -4%; Z score: 0.35

Q: What does the source list for CC(CNC(=O)C(=O)NC(C)CCc1ccccc1)Cc1ccccc1 (centres undefined)?
A: % Inhibition: -11%; Z score: 1.26

Q: For N#Cc1c(NC(=O)Nc2cn3ccccc3c2C#N)cn2ccccc12, which “% Inhibition” value is on record?
A: 65%

Q: And the Z score?
A: 1.13

Q: What does the source list for O=C1CCC(C(=O)N2CCC[C@H]2c2ccncc2)=NN1c1ccccc1?
A: % Inhibition: 67%; Z score: 1.73

Q: With CC[C@H](C)NC(=O)c1sc2nc(C)c(C(=O)Nc3ccc(C)cc3C)c(-c3cccs3)c2c1N as the compound, how does the “% Inhibition” value read?
A: 17%

Q: And the Z score?
A: -2.61

Q: What does the source list for CCc1ccc(-c2cc3n(n2)C[C@@](C)(C(=O)NC2CCCCCC2)N(c2ccc(F)cc2)C3=O)cc1?
A: % Inhibition: 0%; Z score: 0.02

Q: What does the source list for CCOc1ccc(-[n+]2cc(-c3ccccc3)n3c2CCC3)cc1?
A: % Inhibition: 68%; Z score: -6.48

Q: How did the “% Inhibition” value turn out when Cc1nccc(NC(=O)N2C3CCC2CC(CCF)C3)n1 (centres undefined) was run?
A: -5%

Q: What about the Z score of the same compound?
A: 0.79

Q: How did the “% Inhibition” value turn out when Cc1c(-c2nn(-c3nc(C4CC4)cc(C(F)(F)F)n3)c(-c3cnn(C)c3C)c2Cl)cnn1C was run?
A: 76%

Q: What about the Z score of the same compound?
A: -8.32

Q: Which results are given for O=C(Nc1ccccc1C(=O)N1CCCCC1)[C@H]1CCCN(S(=O)(=O)c2cccs2)C1?
A: % Inhibition: 3%; Z score: -0.58

Q: Which results are given for Cc1cc(C(F)(F)F)n(C[C@@H](C)Cn2cc(-c3cncnc3)nn2)n1?
A: % Inhibition: -6%; Z score: 0.77

Q: With COC(=O)c1cn(CCc2cn3ccccc3n2)cc2c(O)nnc1-2 as the compound, how does the “% Inhibition” value read?
A: -7%

Q: And the Z score?
A: 0.84

Q: With Cc1ccc(-c2cc(C(=O)N(Cc3cccs3)[C@H]3CCS(=O)(=O)C3)no2)cc1F as the compound, how does the “% Inhibition” value read?
A: -11%

Q: What about the Z score of the same compound?
A: 2.15

Q: How did the “% Inhibition” value turn out when CC(C)c1nc(C(=O)Nc2[nH]nc(C3CC3)c2C#N)cs1 was run?
A: -25%

Q: What about the Z score of the same compound?
A: 3.79

Q: How did the “% Inhibition” value turn out when CN1CC[C@@H](CNC(=O)c2ccnc3c2ncn3C)[C@@H]1c1cccnc1 was run?
A: 1%

Q: What about the Z score of the same compound?
A: -0.18

Q: Which “% Inhibition” value does the source give for Cc1ccccc1C(=O)N(Cc1ccc(F)cc1)c1cccc(CC(=O)NCCN2CCCC2)c1 here?
A: 6%

Q: What about the Z score of the same compound?
A: -0.6

Q: With COc1ccccc1-c1cc2nc(C)cc(N3CCN(CCO)CC3)n2n1 as the compound, how does the “% Inhibition” value read?
A: -14%

Q: What about the Z score of the same compound?
A: 1.98

Q: What does the source list for CCCN(CC(=O)N(Cc1ccco1)C[C@H]1CCCO1)C(=O)c1ccc(C)cc1?
A: % Inhibition: -8%; Z score: 1.14

Q: How did the “% Inhibition” value turn out when O=C(NCCc1ccc(Cl)cc1)c1ccc(Cn2c(=O)[nH]c3ccccc3c2=O)cc1 was run?
A: -9%

Q: And the Z score?
A: 1.68

Q: What does the source list for CN1CCN(C2(CNc3ccnc4ccccc34)CCCC2)CC1?
A: % Inhibition: 99%; Z score: -9.07

Q: Which “% Inhibition” value does the source give for O=C(Nc1onc2c1CCC2)c1ccc2ncsc2c1 here?
A: 0%

Q: What about the Z score of the same compound?
A: 0.01

Q: CC1CC(Nc2ncnc3cc(Br)ccc23)CCN1C (centres undefined) was tested. Which “% Inhibition” value did it give?
A: 97%

Q: And the Z score?
A: -8.72

Q: For COc1ccc(-c2nc3c(cnn3C3CCN(C)CC3)[nH]2)cn1, which “% Inhibition” value is on record?
A: -7%

Q: And the Z score?
A: 0.9

Q: For CCn1c(-c2cc(NC(=O)c3ccncc3)[nH]n2)cc2ccc(OC)cc21, which “% Inhibition” value is on record?
A: 34%

Q: What about the Z score of the same compound?
A: -3.83

Q: For CCNC(=O)N[C@H]1CCN(C2CCCCCC2)C1, which “% Inhibition” value is on record?
A: 1%

Q: What about the Z score of the same compound?
A: -0.09

Q: Cc1cc(CS(=O)(=O)[C@@H](C)C(=O)NCc2ccccc2)on1 was tested. Which “% Inhibition” value did it give?
A: -12%

Q: And the Z score?
A: 2.41

Q: Which results are given for CC1C(C(F)(F)F)OCCN1C(=O)NC1CCCC1Cc1ccccn1 (centres undefined)?
A: % Inhibition: -4%; Z score: 0.71

Q: Which results are given for CC(C)(Oc1cc2c(cc1-c1cncc(C3CC3)c1)CCO2)C(=O)O?
A: % Inhibition: -1%; Z score: 0.1

Q: How did the “% Inhibition” value turn out when COc1ccc2nc(O)c(C(=O)Nc3ccc4c(c3F)CCNC4)cc2c1 was run?
A: 99%

Q: And the Z score?
A: -18.01

Q: For CCC(CC)C(=O)N(Cc1ccc(-c2ccc(Cl)cc2)o1)[C@H]1CCS(=O)(=O)C1, which “% Inhibition” value is on record?
A: -7%

Q: And the Z score?
A: 0.86

Q: With COC[C@H]1CCN(c2nc(-c3ccccn3)nc3c2CCNCC3)C1 as the compound, how does the “% Inhibition” value read?
A: -2%

Q: What about the Z score of the same compound?
A: 0.41

Q: N[C@@H]1CCN(C(=O)c2cccnc2Oc2cccc(Br)c2)C1 was tested. Which “% Inhibition” value did it give?
A: -12%

Q: What about the Z score of the same compound?
A: 1.38

Q: Which “% Inhibition” value does the source give for Cc1n[nH]c(C)c1CCCNC(=O)[C@@H]1Cc2ccccc2CN1C here?
A: -7%

Q: What about the Z score of the same compound?
A: 1.24

Q: What does the source list for O=C(CC1CCCCC1)NCC1CCN(c2cc(-c3cccnc3)n[nH]2)CC1?
A: % Inhibition: -17%; Z score: 1.71

Q: Which results are given for COc1ccc(C[C@@]2(CCC(=O)N3CCCCC3)CCC(=O)N2)cc1?
A: % Inhibition: 4%; Z score: -0.58

Q: Which results are given for O=C(NCc1ccco1)Nc1nccs1?
A: % Inhibition: 1%; Z score: -0.2

Q: CN(C)c1ccc(NC(=O)C2(N(Cc3ccccc3)C(=O)Cn3nnc4ccccc43)CCCC2)cc1 was tested. Which “% Inhibition” value did it give?
A: 5%

Q: What about the Z score of the same compound?
A: -0.62

Q: Which “% Inhibition” value does the source give for O=C(Cc1ccc(N(Cc2cccc(F)c2)C(=O)c2cccc(F)c2)cc1)NCCN1CCCC1 here?
A: 3%

Q: And the Z score?
A: -0.41

Q: C[C@H]1CN=C2C=C(N3CCN(C(=O)Nc4ccccc4C(F)(F)F)CC3)N=CN21 was tested. Which “% Inhibition” value did it give?
A: -11%

Q: And the Z score?
A: 1.77

Q: With CS(=O)(=O)N1CCC(Nc2ncnc3cc(Cl)ccc23)CC1 as the compound, how does the “% Inhibition” value read?
A: 18%

Q: What about the Z score of the same compound?
A: -2.07

Q: Which “% Inhibition” value does the source give for C[C@H]1CCc2c(cnc3c(C(=O)NCc4ccccc4)cnn23)C1 here?
A: 33%

Q: What about the Z score of the same compound?
A: 0.71

Q: For O=C(c1cccc(C(F)(F)F)c1)N1CCC(n2cnnc2C2CC2)CC1, which “% Inhibition” value is on record?
A: 2%

Q: And the Z score?
A: -0.34
